Data on 13 compounds can be found in PubChem BioAssay (NCATS).

The target of assay [1] is Metallo-beta-lactamase type 2 (Klebsiella pneumoniae) (UniProt C7C422). The assay is described as follows: qHTS to identify inhibitors of the New Delhi Metallo-beta-lactamase (NDM): assay validation screen against the NCATS LOPAC Collection (AID 1794843).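 Also: nitrocefin turnover by NDM-1 measured as 485 nm absorbance at plateau; % is scaled to controls: 0 for no effect and ±100 for the full control effect.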 An outline of the steps:
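Nitrocefin hydrolysis (50 uM substrate stock) by NDM-1, 2 nM final, was followed by 485 nm absorbance after compound preincubation; buffer was 50 mM HEPES pH 7.0, 1 uM ZnSO4, 0.01% Tween20.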

Assay [2] has as its target Phospholipid hydroperoxide glutathione peroxidase GPX4 (Homo sapiens) (UniProt P36969). Put plainly: Primary qHTS Assay for Inhibitors of Recombinant Selenoprotein Glutathione Peroxidase 4 (GPX4) (AID 1845192). Also: nearly all actives have a fitted effect of over 65% in size. Conditions: outcome: dose series up to 50 µM unless noted. In short, it runs like this:
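Steps: GPX4 plus compound, 30 min RT; add GR/GSH/NADPH master mix; start with cumene hydroperoxide; read 340/450 nm fluorescence at 0 and 15 min. Finals were 200 nM GPX4, 1 mM GSH, 0.5 mM CHP, 0.5 mM NADPH, 100 nM GR.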

Assay [3] in a line: qHTS profiling for inhibitors of Plasmodium falciparum proliferation (AID 504749). Also: potency is read from the fitted curve at half-maximal effect.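 As to activity, negative = inhibition: 0% = DMSO vehicle and full inhibition = artemisinin control.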 As to all read-outs here: nearly all actives have a fitted effect of over 60% in size. Conditions: P. falciparum in erythrocytes, SYBR Green DNA, 72 h; for activity, negative = inhibition: at 28.7 µM (top of the series). In short, it runs like this: (§1)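 Each compound contacts P. falciparum-infected red blood cells for 72 h at 37 C; lysis buffer (Tris, EDTA, saponin, Triton X, SYBR Green I) is added and fluorescence measured next morning; values normalized to controls.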

The test system of the next assay is 3D7. The description is as above. Conditions: P. falciparum in erythrocytes, SYBR Green DNA, 72 h; series mostly up to 28.7 µM. In short, it runs like this:
as §1

A further assay concerns 7G8. The assay is described as above. The conditions noted are these: P. falciparum in erythrocytes, SYBR Green DNA, 72 h; series mostly up to 28.7 µM. An outline of the steps:
as §1

In another assay the test system is AA1029. The assay is described as above. The conditions noted are these: P. falciparum in erythrocytes, SYBR Green DNA, 72 h; series mostly up to 28.7 µM. An outline of the steps:
as §1

The next assay concerns AS120. The description is as above. The conditions noted are these: P. falciparum in erythrocytes, SYBR Green DNA, 72 h; series mostly up to 28.7 µM. In short, it runs like this:
as §1

The test system of a further assay is ATS189. The assay is described as above. Conditions: P. falciparum in erythrocytes, SYBR Green DNA, 72 h; series mostly up to 28.7 µM. An outline of the steps: as §1
For the next assay, the system named is ATS95. Described as above. Conditions: P. falciparum in erythrocytes, SYBR Green DNA, 72 h; series mostly up to 28.7 µM. In short, it runs like this:
as §1

The test system of a further assay is C2A. The description is as above. Conditions: P. falciparum in erythrocytes, SYBR Green DNA, 72 h; series mostly up to 28.7 µM. In short, it runs like this: as §1
Another assay has as its system CP185. The assay is described as above. Conditions: P. falciparum in erythrocytes, SYBR Green DNA, 72 h; series mostly up to 28.7 µM. An outline of the steps:
as §1

The subject of a further assay is CP191. The description is as above. The conditions noted are these: P. falciparum in erythrocytes, SYBR Green DNA, 72 h; series mostly up to 28.7 µM. In short, it runs like this: as §1
A further assay deals with CP192. Described as above. Conditions: P. falciparum in erythrocytes, SYBR Green DNA, 72 h; series mostly up to 28.7 µM. An outline of the steps: as §1
Another assay concerns CP194. The description is as above. The conditions noted are these: P. falciparum in erythrocytes, SYBR Green DNA, 72 h; series mostly up to 28.7 µM. In short, it runs like this: as §1
In assay [4] the target is Glutathione peroxidase 1 (Homo sapiens) (UniProt P07203). The assay is described as follows: Primary qHTS Assay for Inhibitors of Recombinant Selenoprotein Glutathione Peroxidase 1 (GPX1) (AID 1845191). Also: nearly all actives have a fitted effect of over 65% in size. As to activity, negative = inhibition: % is scaled to controls: 0 for no effect and ±100 for the full control effect. An outline of the steps:
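GR-coupled readout: NADPH consumption tracked by fluorescence, ex 340/em 450 nm, at t=0 and after 15 min at RT. Final mix 10 nM GPX1, 1 mM GSH, 0.5 mM CHP, 0.5 mM NADPH, 100 nM GR, 0.01% BSA, following 30 min enzyme–compound preincubation.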

Inconclusive results are not listed. Values without a mark were called inactive. The source made the active and inactive calls. Calls follow the shape of the dose curve; as a rule, active = well fitted curve in the direction sought with a large enough effect; inconclusive = small, poorly fitted or top-dose-only effect, or another doubt; inactive = no such curve, though single readings can be large; an effect the other way counts as inactive or inconclusive.

Metallo-beta-lactamase type 2 (Klebsiella pneumoniae), sequence (C7C422 whole entry, looked up): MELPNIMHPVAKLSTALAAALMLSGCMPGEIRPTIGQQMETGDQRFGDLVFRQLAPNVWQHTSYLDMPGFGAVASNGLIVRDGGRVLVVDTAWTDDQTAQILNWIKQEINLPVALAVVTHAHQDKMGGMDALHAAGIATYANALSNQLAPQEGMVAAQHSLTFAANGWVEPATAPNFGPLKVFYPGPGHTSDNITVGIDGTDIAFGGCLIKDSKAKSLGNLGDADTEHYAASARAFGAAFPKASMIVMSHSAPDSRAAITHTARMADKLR
Glutathione peroxidase 1 (Homo sapiens), sequence (P07203 whole entry, looked up): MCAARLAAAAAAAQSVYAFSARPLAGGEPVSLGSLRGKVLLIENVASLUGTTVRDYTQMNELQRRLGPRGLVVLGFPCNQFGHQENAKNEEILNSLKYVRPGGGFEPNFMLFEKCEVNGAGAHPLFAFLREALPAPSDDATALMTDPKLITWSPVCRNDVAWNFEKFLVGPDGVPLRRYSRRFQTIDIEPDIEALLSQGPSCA
Phospholipid hydroperoxide glutathione peroxidase GPX4 (Homo sapiens), sequence (P36969 whole entry, looked up): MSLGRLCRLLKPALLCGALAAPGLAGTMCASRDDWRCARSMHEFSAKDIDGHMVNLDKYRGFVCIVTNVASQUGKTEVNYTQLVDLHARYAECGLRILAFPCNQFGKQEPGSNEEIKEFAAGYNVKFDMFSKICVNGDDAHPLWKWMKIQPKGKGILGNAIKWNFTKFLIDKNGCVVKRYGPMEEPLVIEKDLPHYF

Consider `CC(C)(C)c1ccc(C(=O)CCCN2CCC(OC(c3ccccc3)c3ccccc3)CC2)cc1`, for which the Potency entry in assay [1] was “inactive”. Further, the result in assay [2] was inactive. Further, the Potency in assay [3] (parasite line A) was 10 µM (active); in the assay with 3D7 it was 7.94 µM (active); in the assay with 7G8 it was 3.55 µM (active); with AA1029, 10 µM (active); in the assay with AS120, 6.31 µM (active); in the assay on ATS189, 10 µM (active). Moreover, in the assay on ATS95, the Potency is 8.91 µM (active).
In the case of `CCCCNC(=O)NS(=O)(=O)c1ccc(C)cc1`, the Potency result (in [1]; in the assay with 3D7; in the assay on 7G8; in the assay with AA1029; with AS120; in the assay with ATS189) was “inactive” each time. Also, the Potency entry in the assay on ATS95, in the assay with C2A, with CP185, in the assay on CP191, with CP192 and in the assay on CP194 was “inactive” in each case. Besides, the activity, negative = inhibition in assay [3] (parasite line A) is 1.62%; in assay [3] (parasite line B) it was 0.192%.
On to `Cc1nc2ccccn2c(=O)c1CCN1CCC(C(=O)c2ccc(F)cc2)CC1`, for which the Potency result (in [1]; with 3D7; in the assay on AS120; in the assay with CP185; in the assay with CP192) was “inactive” each time. In assay [2], the outcome was inactive. In addition, the activity, negative = inhibition in assay [3] (parasite line A) was -18.1%; in assay [3] (parasite line B), 11.2%. Besides, the Potency with 7G8 was 14.1 µM (active); in the assay with CP191, 7.94 µM (active).
For the compound `COCCCC/C(=N\OCCN)c1ccc(C(F)(F)F)cc1`, the Potency result (in assay [1]; in the assay with 3D7; in the assay with ATS189) was “inactive” in each case. Besides, in [3] (parasite line A), the activity, negative = inhibition is -21.1%. Besides, in the assay with 7G8, the Potency was 10 µM (active).
On to `CCN(CC)CCOCCOC(=O)C1(c2ccccc2)CCCC1`, for which the Potency entry (in assay [4]; in the assay with AA1029; in the assay with CP185; in the assay with CP192) was “inactive” in each case. The outcome in assay [2] was inactive. Besides, the Potency is 1.78 µM (active) in the assay with 7G8; 12.6 µM (active) in the assay with AS120; 7.08 µM (active) in the assay on ATS189; 11.2 µM (active) in the assay on ATS95; 7.94 µM (active) in the assay with CP191.
Regarding `CNC1(C)C2CCC(C2)C1(C)C` (stereo unspecified), the Potency result (in assay [1]; in the assay on 3D7; in the assay with 7G8; with AA1029; with AS120; in the assay with ATS189) was “inactive” each time. The Potency result in the assay with ATS95, in the assay with C2A, in the assay on CP185, in the assay with CP191, in the assay with CP192 and in the assay with CP194 was “inactive” in each case. In addition, in assay [2], the outcome was inactive. The activity, negative = inhibition in assay [3] (parasite line A) is 6.34%; in [3] (parasite line B), 5.34%.
For the compound `Cc1ccc(/C(=C\CN2CCCC2)c2ccccn2)cc1`, the Potency result in assay [4] is “inactive”.
As for `COc1ccc(CCN(C)CCCC(C#N)(c2cc(OC)c(OC)c(OC)c2)C(C)C)cc1OC` (stereo unspecified), the Potency result in assay [1] is “inactive”. Further, the Potency with 7G8 was 10 µM (active).
Take `Brc1c(NC2=NCCN2)ccc2nccnc12`: the Potency result (in assay [1]; with AA1029; in the assay on AS120; with ATS95; in the assay with C2A; in the assay on CP185) was “inactive” in each case. The Potency result in the assay with CP192 and with CP194 was “inactive” each time. Besides, the activity, negative = inhibition is 0% in [3] (parasite line A) and 3.95% in assay [3] (parasite line B). Besides, the Potency in the assay with 7G8 is 11.2 µM (active).
For `CN(C)CC[C@@H](c1ccc(Br)cc1)c1ccccn1`, the Potency entry (in assay [4]; in the assay on 3D7; with ATS189; with C2A; in the assay on CP192) was “inactive” in each case. In addition, the activity, negative = inhibition in assay [3] (parasite line A) was -5.21%; in assay [3] (parasite line B) it was 2.6%. In addition, the Potency in the assay on 7G8 was 8.91 µM (active).
In the case of `CC(=O)OCC1=C(C(=O)O)N2C(=O)[C@@H](NC(=O)Cc3cccs3)[C@H]2SC1`, the Potency entry (in assay [1]; in the assay on 3D7; in the assay with 7G8; in the assay with AA1029; with AS120; in the assay with ATS189) was “inactive” each time. For the same compound, the Potency result in the assay on ATS95, with C2A, in the assay on CP185, in the assay with CP191, with CP192 and in the assay on CP194 was “inactive” in each case. The result in [2] was inactive. Further, the figures for the activity, negative = inhibition in assay [3] (parasite line A) and in assay [3] (parasite line B) were 5.33% and 13.1%, respectively.
For `CCCCOCCOCCOCc1cc2c(cc1CCC)OCO2`, the Potency entry (in [4]; in the assay on 3D7; in the assay with 7G8; with AA1029; with AS120; in the assay on ATS189) was “inactive” throughout. Moreover, the Potency entry in the assay with ATS95, in the assay with C2A, in the assay on CP185, in the assay on CP191, in the assay on CP192 and with CP194 was “inactive” each time. The result in [2] was inactive. The activity, negative = inhibition in [3] (parasite line A) is 4.14%; in assay [3] (parasite line B) it was 5.71%.
As for `CCCC(C(=O)OCCN(CC)CC)(c1ccccc1)c1ccccc1`, the Potency result in assay [1] was “inactive”. Also, in assay [2], the result was inactive. Also, the Potency in the assay with 3D7 was 10 µM (active); in the assay on 7G8 it was 3.98 µM (active); with AA1029 it was 11.2 µM (active); in the assay on CP192, 9.53 µM (active).
